The record followed here is PubChem BioAssay (Tox21).

Records with an inconclusive call do not appear. Values without a mark were called inactive. Calls of active or inactive are those of the source. Calls follow the shape of the full dose curve.
% is scaled to controls: 0 for no effect and ±100 for the full control effect; potency is read from the fitted curve at half-maximal effect.

Chain of Retinoic acid receptor RXR-alpha (Homo sapiens) (P19793 whole entry, looked up): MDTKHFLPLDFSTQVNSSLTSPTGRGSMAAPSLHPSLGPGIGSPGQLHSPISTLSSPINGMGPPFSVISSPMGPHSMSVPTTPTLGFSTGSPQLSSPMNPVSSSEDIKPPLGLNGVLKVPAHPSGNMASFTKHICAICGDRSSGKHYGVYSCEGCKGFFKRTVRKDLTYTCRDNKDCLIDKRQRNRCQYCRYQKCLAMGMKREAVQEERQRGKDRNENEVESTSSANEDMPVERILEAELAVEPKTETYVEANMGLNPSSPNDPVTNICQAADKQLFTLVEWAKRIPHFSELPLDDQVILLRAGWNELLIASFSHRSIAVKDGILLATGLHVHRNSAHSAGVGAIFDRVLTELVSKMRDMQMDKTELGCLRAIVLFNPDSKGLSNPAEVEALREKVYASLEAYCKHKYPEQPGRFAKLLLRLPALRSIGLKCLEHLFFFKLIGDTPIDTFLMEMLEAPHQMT

For this experiment, the target named is Retinoic acid receptor RXR-alpha (Homo sapiens) (UniProt P19793). The experiment in a line: qHTS assay to identify small molecule agonists of the RXR signaling pathway (AID 1159527). Also: nearly all actives have a fitted effect of over 35% in size. The note with it: HEK293T RXRa-UAS-bla, beta-lactamase ratio, 16 h; series mostly up to 76.8 µM; activation: at the top concentration. From the text:
U.S. Tox21 Program National Center for Advancing Translational Sciences [NCATS] NIH Chemical Genomics Center [NCGC] U.S. Environmental Protection Agency [EPA] National Institutes of Environmental Health Sciences [NIEHS] National Toxicology Program [NTP] U.S. Food and Drug Administration [FDA] Tox21 Assay Overview: The Retinoid X receptor (RXR), a nuclear hormone receptor expressed in liver, spleen, placenta, epidermis, central nervous system. These receptors are able to form homo and heterodimers with other nuclear receptors and due to this heterodimerizing ability, RXR functions as master regulators producing diverse physiological effects. Three subtypes of RXR exist; alpha, beta and gamma. Retinoid X receptor alpha (RXR-alpha) has potential roles in metabolic signaling pathways, skin alopecia, dermal cysts, cardiac development, insulin sensitization etc. Therefore screening environmental chemicals on RXR-alpha signaling can be used for the studies focused on such therapeutic applications. For quantification of RXR-alpha ligands signaling, GeneBLAzer RXR alpha-UAS-bla HEK 293T (Life Technologies, Carlsbad, CA) cells containing a beta-lactamase reporter-gene under control of Retinoid X receptor-alpha response element were used to screen Tox21 10K library.
Tox21 Assay Protocol Summary: RXR-alpha HEK 293T cells were dispensed at 2,000 cells/6 uL of assay medium containing 2% charcoal-stripped FBS using a Multidrop Combi (ThermoFisher Scientific, Waltham, MA) dispenser. The assay was performed in black wall/clear-bottom 1536-well plates (Greiner Bio-One North America Inc. Monroe, NC). 9-cis retinoic acid was used as a positive control in the agonist mode screen. After the assay plates were incubated at 37 C and 5% CO2 for 5 hr, 23 nL of compounds dissolved in DMSO, positive controls or DMSO only were transferred to the assay plate by a Pintool station (Kalypsys, San Diego, CA). The assay plates were incubated at 37 C and 5% CO2 for 16 hr. One uL of LiveBLAzer B/G FRET substrate (Life Technologies) was added using a Flying Reagent Dispenser (Aurora Discovery, San Diego, CA) and the plates were incubated at room temperature for 2 hr. Fluorescence intensity (405 nm excitation, 460/530 nm emission) was measured using an Envision plate reader (PerkinElmer, Shelton, CT).
Background: Quantitative high-throughput screening tests each substance at several concentrations.
As to `Oc1ccc2[nH]cc(CCCCN3CC=C(c4ccccc4)CC3)c2c1`, the “activation” value is -7.16% [at 35.3 µM]. Consider `CC(=O)O.CC(=O)O.CC(=O)O.CC(=O)O.CC(=O)O.CC(=O)O.CC(=O)O.O.O.[Cr].[Cr].[Cr]`, for which the “activation” value is 0.514%. Still for that read-out and setting: with `Clc1c(Cl)c(Cl)c(Cl)c(Cl)c1Cl` the figure was 5.73% [at 6.98 µM]. Same read-out and setting: with `Cc1nn(-c2cc(NS(C)(=O)=O)c(Cl)cc2Cl)c(=O)n1C(F)F` the figure was 0.336%; with `C#CCO`, -4.53%; with `CCCC[N+]1(C)CCCC1` (tested in a mixture with another compound), 9.08%. Regarding `C[C@@H]1CC2=CC(=O)CC[C@@H]2[C@H]2CC[C@@]3(C)[C@@H](CC[C@]3(C)O)[C@@H]21`, the “activation” value is -6.96% [at 35.3 µM]. The same measure, in the same setting: the same measure for `[O-][Cl+3]([O-])([O-])O`: -1.62%; for `COP(=S)(OC)Oc1ccc([N+](=O)[O-])c(C)c1`: 5.11%; for `ClCBr`: -5.8%. Still for that read-out and setting: the same measure for `O=[N+]([O-])c1ccc(Cl)c(Cl)c1Cl`: -11.4%. On the same count and under the same terms, the same measure for `CC(Cc1ccc2c(c1)OCO2)NO` (stereo not given): -1.57%. Take `O=[N+]([O-])C(Br)Br`: the “activation” value is -2.6%. Still for that read-out and setting: the same measure for `O=[N+]([O-])c1ccccc1-c1ccccc1`: -12.8%; for `BrCC(Br)(Br)Br`: 6.27%; for `Oc1ccc([C@H]2CNCc3c2ccc(O)c3O)cc1O`: -7.32% [at 35.3 µM].

Take `CCN(CC)C(=O)N[C@@H]1C=C2c3cccc4[nH]cc(c34)C[C@@H]2N(C)C1`: the “activation” value was 0.603% [at 35.3 µM]. The same measure, in the same setting: with `CC(Cc1ccc(O)cc1)NCC(O)c1cc(O)cc(O)c1` (stereo not given) the figure was 12.9% [at 35.3 µM]; with `C[N+]1(C)[C@@H]2CC[C@H]1CC(OC(=O)C(CO)c1ccccc1)C2` (stereo not given in full), 11.7% [at 35.3 µM].

Take `CCC(C)c1cccc(C(C)CC)c1O` (stereo not given): the “activation” value is 7.86%.

Take `CCCCC(CC)COC(=O)OOC(C)(C)C` (stereo not given): the “activation” value is 3.53%. On the same count and under the same terms, with `N#CSCc1ccccc1` the figure was -15.6%.

`CCC1(CC)C(=O)N=C(O)NC1=O`: the “activation” value is 13%. Same read-out and setting: the same measure for `O=Cc1ccccc1`: 18.3%; for `COC(=O)C(C)N(C(=O)c1ccco1)c1c(C)cccc1C` (stereo not given): -6.22%. On to `CCC[CH2][Sn]([CH2]CCC)([CH2]CCC)[CH2]CCC`, for which the Potency is 87.1 nM (active).

For `CCCCC/C=C\C/C=C\C/C=C\C/C=C\CCCC(=O)NCC(=O)O`, the “activation” value was -18.2% [at 35.3 µM]. On the same count and under the same terms, with `[Cl-].[Cl-].[Sn+2]` the figure was 1.35%. Same read-out and setting: with `O=[N+]([O-])c1cccc2cccc([N+](=O)[O-])c12` the figure was 6.46%; with `[O]=[Cr][O][Cr]=[O]`, -6.93%; with `O=C(NC(=O)c1ccccc1Cl)Nc1ccc(OC(F)(F)F)cc1`, -4.64%. Turning to `O.O.O.O.O.O.O.O=S(=O)([O-])[O-].[Co+2]`, the “activation” value is 3.74%.

For `NC(=O)C(Cl)Cl`, the “activation” value was 0.248%. The same measure, in the same setting: the same measure for `OCC(Br)CBr` (stereo not given): -5.38%. As for `COc1ccc2c3c1O[C@H]1[C@H](O)CC[C@H]4[C@@H](C2)N(C)CC[C@@]341`, the “activation” value was -4.31%. The same measure, in the same setting: the same measure for `CCCCN(CCCC)C(=S)S`: -14.4%; for `CCCCCCCCCCCCCCn1cc[n+](C)c1`: -15.3%. The same measure, in the same setting: with `CSC1=N[C@@](C)(c2ccccc2)C(=O)N1Nc1ccccc1` the figure was -4.62%. As to `CN1C(=O)[C@@H](NC(=O)c2cc3ccccc3[nH]2)N=C(c2ccccc2)c2ccccc21`, the “activation” value is -5.42% [at 35.3 µM]. As for `CCn1cc[n+](C)c1` (tested in a mixture with another compound), the “activation” value is -8.36%.
